Screening data as filed in PubChem BioAssay.
ALOX15B inhib = blocks human 15-lipoxygenase 2 activity; 110,000 tested, 0.56% active; O15296; Potency, µM (titrated, usually from 57.1 µM), for inactives: top-dose activity change, negative = inhibition, hits mostly inhibitors; purified 15hLO-2, xylenol orange hydroperoxide absorbance; further: on the % scale 0 is the no-effect control and ±100 the full control effect; nearly all actives have a fitted effect of over 60% in size
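Enzyme 50 nM, AA 45 uM, 25 mM Hepes pH 7.5 + 0.01% Triton X-100; cpd preinc 15 min RT, rxn 90 min RT; stop/detect with 200 uM XO + 300 uM Fe(II) in 50 mM H2SO4, 30 min; A573/A405.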
UbGFP stabilizer = ubiquitin-GFP accumulation via proteasome inhibition; AID 526; Ubiquitin-GFP reporter cells, proteasome inhibition, GFP fluorescence; response scale: untreated = 0%, 10 µM MG-132 = 100%; Potency, µM (doses to about 45.9 µM), without a hit: top-dose activation (GFP accumulation), most hits filed as activators; 67,000 tested, under 10 active; active means well fitted activation curve with a large enough effect, not every such curve was filed as active; inconclusive means small, poorly fitted or top-dose-only effect, or another doubt; inactive means no such curve, though single readings can be large or run the other way
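Proteasome blockade was scored as a rise in GFP-expressing U2OS cells carrying a ubiquitin(G76V)-GFP construct, imaged after 4 hr compound treatment at 37 °C across a 46 uM–2.9 nM series.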
Caspase-1 inhib = blocks human caspase-1 allosterically or competitively | P29466 | Caspase-1 enzyme, Ac-WEHD-AFC fluorogenic rate | Potency, µM (series often up to 57.5 µM), for the others: top-dose activity change, negative = inhibition, usual class: inhibitors | 75,000 tested, 0.03% active | AID 900;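 further: plate controls were vehicle for no effect and no substrate for full effect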
Target sequence (P29466 120-297 limits assumed): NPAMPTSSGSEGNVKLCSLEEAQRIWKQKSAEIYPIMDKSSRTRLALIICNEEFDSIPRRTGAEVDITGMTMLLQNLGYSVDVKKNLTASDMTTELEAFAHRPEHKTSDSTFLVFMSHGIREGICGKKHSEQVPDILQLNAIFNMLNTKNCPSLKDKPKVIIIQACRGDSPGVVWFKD
Target sequence (P29466 317-404 limits assumed): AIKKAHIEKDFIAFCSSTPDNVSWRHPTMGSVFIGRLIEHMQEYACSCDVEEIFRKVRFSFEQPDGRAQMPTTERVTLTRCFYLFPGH
USP2a inhib = inhibitors of human ubiquitin-specific protease USP2a; O75604; USP2a enzymatic assay, qHTS inhibition; Potency, µM (series often up to 38.3 µM), inactives show at the highest dose activity change, negative = inhibition, hits mostly inhibitors; 60,000 tested, 0.1% active; further: nearly all actives have a fitted effect of over 60% in size
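Inhibition is measured in a cell-free coupled assay with 20 nM USP2 core, 20 nM Ub-PLA2 and 20 uM NBD C6-HPC, 2.5 h incubation. Activity normalized to NEM control.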
15-hLO inh = blocks human 15-lipoxygenase activity. AID 887. P16050. purified 15hLO-1, xylenol orange hydroperoxide absorbance. Potency, µM (titrated, usually from 57.1 µM), for the others: top-dose activity change, negative = inhibition, actives largely listed as inhibitors. 74,000 tested, 1.4% active; further: on the % scale 0 is the no-effect control and ±100 the full control effect; nearly all actives have a fitted effect of over 55% in size
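Inhibition is scored from a chromogenic endpoint. After 15 min enzyme-compound contact, arachidonic acid (50 uM final) reacts 6 min with 40 nM 15hLO-1 at room temperature, then Fe-XO reagent is added for 30 min and absorbance ratio recorded.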
Casp7 inh = allosteric or competitive inhibitors of human caspase-7; P55210; AID 889; recombinant caspase-7, Ac-DEVD-AFC fluorescence rate; 75,000 tested, 0.02% active; Potency, µM (doses to about 57.5 µM), for the others: at the top dose activity change, negative = inhibition, usual class: inhibitors; active means well fitted inhibition curve with a large enough effect in the main read-out, with a control signal flat, not every such curve was filed as active; inconclusive means small, poorly fitted or top-dose-only effect, or a change in a side signal; further: % of control where 0% means no effect
Target sequence (P55210 24-198 limits assumed): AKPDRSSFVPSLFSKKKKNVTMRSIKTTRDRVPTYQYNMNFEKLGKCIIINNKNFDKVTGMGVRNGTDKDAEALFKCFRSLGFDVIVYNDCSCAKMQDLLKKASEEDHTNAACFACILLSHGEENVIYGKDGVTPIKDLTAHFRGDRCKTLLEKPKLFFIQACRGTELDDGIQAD
Target sequence (P55210 207-303 limits assumed): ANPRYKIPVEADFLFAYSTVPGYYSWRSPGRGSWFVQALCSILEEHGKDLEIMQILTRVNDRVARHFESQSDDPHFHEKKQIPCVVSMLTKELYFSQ
Numbers without * were called inactive; ! = not confirmed by another sample; [ ] = another dose, or the depositor's remark. This is one part of a sample in which hits are shown more often than they occur. Unless noted, the call rests on the fitted dose curve; in most records, active means well fitted curve in the direction sought with a large enough effect; inconclusive means small, poorly fitted or top-dose-only effect, or another doubt; inactive means no such curve, though single readings can be large; an effect the other way counts as inactive or inconclusive. Potency means the concentration at half of the fitted maximal effect.

Results for CCN(CC)CCCNC(=O)c1ccc(-n2c(=O)c(=O)[nH]c3ccccc32)cc1 ?
Caspase-1 inhib: 0%; 15-hLO inh: 0%; Casp7 inh: -2%

How did CCCC=O do in these assays?
ALOX15B inhib: -9%; Caspase-1 inhib: 0%; 15-hLO inh: -2%; Casp7 inh: 0%

How did CC1CCCCN1CCCNC(=O)c1ccc(Cc2nc3ccccc3[nH]2)cc1 (configuration not stated) do in these assays?
Caspase-1 inhib: -2%; 15-hLO inh: -2%; Casp7 inh: 0%

What do the screens show for `CC(=O)NCCNc1ncncc1-c1ccc(N(C)C)cc1`?
ALOX15B inhib: -8%; UbGFP stabilizer: -3%; Caspase-1 inhib: -1%; USP2a inhib: -16%; 15-hLO inh: 13µM*; Casp7 inh: -3%

Results for Cn1c(-c2ccc3c(c2)OCO3)cnc1NCc1ccccc1 ?
ALOX15B inhib: 1%; UbGFP stabilizer: -1%; Caspase-1 inhib: 0%; USP2a inhib: -13%; 15-hLO inh: inconclusive; Casp7 inh: 0%

How did CCNc1ncc2nc(-c3cc(F)cc(F)c3)c(=O)n(CCC#N)c2n1 do in these assays?
ALOX15B inhib: -9%; UbGFP stabilizer: -9%; USP2a inhib: 94%; 15-hLO inh: -6%; Casp7 inh: inconclusive

How did Cc1noc(C)c1C(=O)N1CCC2(CCN(Cc3nccs3)CC2)CC1 do in these assays?
ALOX15B inhib: -4%; UbGFP stabilizer: -7%; Caspase-1 inhib: -2%; USP2a inhib: 9%; 15-hLO inh: -2%; Casp7 inh: 0%

What do the screens show for `COC(=O)[C@@]1(Cc2ccc(OC)cc2)[C@H]2c3cc(C(=O)N(C)C)n(CCF)c3C[C@H]2CN1C(=O)c1ccccc1`?
ALOX15B inhib: 9%; Caspase-1 inhib: -1%; Casp7 inh: -3%

Results for COC(=O)c1ccc(C(NC(=O)OCc2ccccc2)/C(=C/[C@@H](C)C(=O)N[C@@H](CO)Cc2ccccc2)c2cccnc2)cc1 (some centres not stated) ?
ALOX15B inhib: 39%; Caspase-1 inhib: -3%; 15-hLO inh: 25µM*; Casp7 inh: -3%

What do the screens show for `N#C/C(C(=O)c1ccccc1)=C1/SC=C(N)N1c1ccccc1`?
ALOX15B inhib: inconclusive; UbGFP stabilizer: -5%; Caspase-1 inhib: -9%; USP2a inhib: 19%; 15-hLO inh: 16µM*; Casp7 inh: -8%

How did Nc1nc2c(c(=O)[nH]1)CN(c1ccc(S(N)(=O)=O)cc1)CN2 do in these assays?
ALOX15B inhib: -13%[11.4 µM]; UbGFP stabilizer: -3%[9.17 µM]; Caspase-1 inhib: 1%[11.5 µM]; 15-hLO inh: 1%[11.4 µM]; Casp7 inh: 0%[11.5 µM]

Results for CC(Oc1ccc(Cl)cc1Cl)C(=O)NC1=NN(c2ccccc2)C(=O)C1 (configuration not stated) ?
ALOX15B inhib: 7.9µM*

Results for N#C/C(=C/c1ccc(N2CCOCC2)o1)c1ccc(Cl)cc1 ?
ALOX15B inhib: 10µM*

How did COc1ccc(CCN(C)CCC[C@@](C#N)(c2cc(OC)c(OC)c(OC)c2)C(C)C)cc1OC do in these assays?
ALOX15B inhib: 27%; UbGFP stabilizer: 2%; Caspase-1 inhib: -1%; USP2a inhib: 17%; 15-hLO inh: -3%; Casp7 inh: 0%

How did NC(=O)c1ccccc1OCC(=O)NC12CC3CC(CC(C3)C1)C2 do in these assays?
ALOX15B inhib: 15%

What do the screens show for `O=C(O)c1ccc(NC(=S)NC(NC(=O)c2ccco2)C(Cl)(Cl)Cl)cc1` (configuration not stated)?
ALOX15B inhib: -3%

How did CC(C)=CCC/C(C)=C/CO do in these assays?
ALOX15B inhib: -2%[11.4 µM]; UbGFP stabilizer: 2%[9.17 µM]; Caspase-1 inhib: -1%[11.5 µM]; USP2a inhib: -14%; 15-hLO inh: 7.9µM*!; Casp7 inh: 2%[11.5 µM]

Results for CCOc1ccc(-n2c(-c3ccco3)n[nH]c2=S)cc1 ?
ALOX15B inhib: inconclusive; Caspase-1 inhib: -3%; USP2a inhib: 0%; 15-hLO inh: 32µM*; Casp7 inh: -1%

What do the screens show for `COc1cccc2cc(C(=O)C3=C(O)C(=O)N(Cc4ccco4)C3c3cccnc3)oc12` (configuration not stated)?
ALOX15B inhib: -4%; UbGFP stabilizer: -4%; Caspase-1 inhib: -2%; USP2a inhib: 38%; 15-hLO inh: 8%; Casp7 inh: -5%

What do the screens show for `Cc1occc1-c1nnc(SCC(=O)c2cc3ccccc3oc2=O)o1`?
ALOX15B inhib: -8%; UbGFP stabilizer: 3%; USP2a inhib: inconclusive; 15-hLO inh: 13µM*; Casp7 inh: inconclusive

Results for C=CCn1c(=N)c(C(=O)NCCCOC)cc2c(=O)n3cccc(C)c3nc21 ?
ALOX15B inhib: -11%; UbGFP stabilizer: -5%; USP2a inhib: 8%; 15-hLO inh: 1.3µM*; Casp7 inh: inconclusive

Results for O=C(O)C1Cc2c([nH]c3ccccc23)C(c2ccc3c(c2)OCO3)N1 (configuration not stated) ?
ALOX15B inhib: -6%; UbGFP stabilizer: -5%; Caspase-1 inhib: -16%; USP2a inhib: 22%; 15-hLO inh: 13µM*; Casp7 inh: 1%[0.00368 µM]

Results for O=C(O)[C@@H]1Cc2c([nH]c3ccccc23)[C@@H](CCCCO)N1 ?
ALOX15B inhib: -8%[11.4 µM]; UbGFP stabilizer: -3%[9.17 µM]; Caspase-1 inhib: -3%[11.5 µM]; 15-hLO inh: -5%[11.4 µM]; Casp7 inh: 0%[11.5 µM]

What do the screens show for `CCOC(=O)C1=C(C)OC(N)=C(C#N)C1c1ccc(C)o1` (configuration not stated)?
ALOX15B inhib: -7%

What do the screens show for `O=C(O)CNC(=O)c1ccc([N+](=O)[O-])cc1`?
ALOX15B inhib: 2%; Caspase-1 inhib: 0%; 15-hLO inh: 3%; Casp7 inh: 1%

Results for N#Cc1nc(-c2ccc(F)cc2)oc1NCc1cccc2c1OCO2 ?
UbGFP stabilizer: 9%; Caspase-1 inhib: -4%; 15-hLO inh: 13µM*; Casp7 inh: -3%

How did Oc1ccc(N2CCN(c3ncnc4sc5c(c34)CCC5)CC2)cc1 do in these assays?
ALOX15B inhib: inconclusive; UbGFP stabilizer: 3%; Caspase-1 inhib: -3%; USP2a inhib: 28%; 15-hLO inh: 3.2µM*

How did COc1cc(N=c2ssnc2Cl)cc(OC)c1OC do in these assays?
ALOX15B inhib: 25µM*; UbGFP stabilizer: 0%; Caspase-1 inhib: 1%; USP2a inhib: 13%; 15-hLO inh: 3.2µM*; Casp7 inh: -1%
